Cav32 inh: Cav3.2 calcium influx blockers – cell-based, Fluo-4 calcium fluorescence, FDSS, MLSMR library, primary screen; B-score at 10 µM; Cav3.2-expressing cells; active compounds read low; 100,000 tested, 4% active;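 active = single-dose well whose peak fluorescence ratio is a statistical outlier from its plate by either plate-standardised score or position-corrected B-score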
PLK1 PBD inh: Plk1 polo box domain binding inhibitors, primary screen, biochemical, fluorescence polarization | Plk1 PBD phosphopeptide binding | inhibition, %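 (tested at about 20 µM)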 | 97,000 tested, 0.13% active | AID 693, 2007; in the data active = inhibition above about 34%, passing the limit was not always enough
hDAT+cocaine: changed hDAT dopamine uptake under cocaine IC80, either direction, primary screen, cocaine antagonist project, cell-based, LLC-PK1 hDAT, [14C]-dopamine uptake, MLSMR; Sodium-dependent dopamine transporter (Homo sapiens), Q01959; 110,000 tested, 1.3% active; B-score at 10 µM; LLC-PK1 hDAT cells, [14C]-dopamine uptake with cocaine IC80; actives deviate in either direction;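 active = Z score or B-score, a plate-position-corrected score, falls beyond the plate's 99.7% confidence bounds, in either direction; inactive = both scores lie inside the 99.7% bounds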;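 also: scored against the spread of the other compound wells on the same plate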
PLK1 kinase inh: human PLK1 kinase inhibitors, primary screen, biochemical, TR-FRET; 97,000 tested, 0.53% active; recombinant PLK1 kinase, TR-FRET peptide phosphorylation; AID 619, 2007; inhibition, % at 10 µM; Serine/threonine-protein kinase PLK1 (Homo sapiens), P53350;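 active = inhibition of 50% or more in the single-concentration screen; inactive = inhibition below 50%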;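 also: 0% = DMSO max control and 100% = H-89 dihydrochloride min control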
PTK2B oligo ant: antagonists of Pyk2 self-association, primary screen, Q293 cells, FERM NanoBiT luminescence, HTS; Protein-tyrosine kinase 2-beta (Homo sapiens), Q14289; active compounds read low; z-score (the deposit names both 25 µM and 10 µM); 99,000 tested, 0.83% active;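 active = Z-score of -3 or lower, scaled per plate to the spread of control and sample wells; inactive = z-score above -3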;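 also: negative z-score means lost luminescence so less FERM oligomerization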
sdo1 growth: growth rescue of sdo1-depleted yeast, primary screen, S. cerevisiae, bone marrow failure model; S. cerevisiae sdo1-depleted JHY4D growth rescue, OD600 30 h; active compounds read high; pdr5 snq2 efflux-pump mutant strain; z-score at 10 µM; 140,000 tested, 0.21% active; AID 817, 2007;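 active = z-score above 3 at both the 24 hr and the 30 hr optical density reads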;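 also: z-score against mean and SD of all compound wells on the same plate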
The depositor's hits bear a star. An excerpt weighted towards active compounds, which were near 4.7% of everything screened.

`O=C(CCCOc1ccc(Cl)cc1Cl)Nc1ccncc1` gave Cav32 inh 0.701, PLK1 PBD inh -5.0, hDAT+cocaine 1.64, PLK1 kinase inh 53.7*, PTK2B oligo ant 1.9 and sdo1 growth -2.46.
`CC(C)(C)SCCNC(=O)/C=C/c1cccc([N+](=O)[O-])c1` gave sdo1 growth -0.51.
Screening Cc1ccc(NC(=O)/C(=C\c2ccccc2)NC(=O)/C=C/c2ccccc2)cc1 returned Cav32 inh -4.91*, PLK1 PBD inh -7.3, hDAT+cocaine 0.888, PLK1 kinase inh -8.3, PTK2B oligo ant -1.37 and sdo1 growth 0.73.
For CN(C)CCCNc1ncnc2c1cnn2-c1ccccc1 the results were Cav32 inh 0.809, PLK1 PBD inh 22.9, hDAT+cocaine 0.63, PLK1 kinase inh 66.7* and sdo1 growth 0.18.
Screening C#Cc1ccc([C@H]2C=C(C(=O)N3CCN(Cc4ccccc4)CC3)O[C@@H](OCC)[C@@H]2CCCO)cc1 returned Cav32 inh -0.872 and hDAT+cocaine 2.69*.
For CCOC(=O)C(=NCCOC)NNc1cc(Cl)ccc1Cl the results were sdo1 growth -0.76.
Cc1ccc(C(=O)Nc2nc(=O)n(C(=O)c3ccccc3Cl)s2)cc1 was read as Cav32 inh -6.06*, PLK1 PBD inh 8.4, hDAT+cocaine -0.0412, PLK1 kinase inh -7.3, PTK2B oligo ant -0.4 and sdo1 growth -0.57.
`CC1(C)C(C=C(Cl)Cl)C1C(=O)Nc1ccc([N+](=O)[O-])cc1` (stereo not given) gave sdo1 growth -1.14.
`O=C(NCCCN1CCOCC1)c1onc(CSc2ccc(F)c(F)c2)c1C(=O)NCCCN1CCOCC1` gave Cav32 inh -0.0448 and hDAT+cocaine -0.0852.
`O=C(N/N=C\c1ccc(COc2ccc([N+](=O)[O-])cc2)o1)c1cccc(Cl)c1` gave Cav32 inh -7.56*, PLK1 PBD inh -3.8, hDAT+cocaine 0.626, PLK1 kinase inh 47.9, PTK2B oligo ant -0.42 and sdo1 growth -1.31.
O=C(Nc1nc(COc2ccccc2)cs1)c1ccccc1F was read as sdo1 growth -2.04.
`COc1cccc(-c2csc(N3CCN(C(=S)Nc4ccccc4Cl)CC3)n2)c1` gave Cav32 inh -4.05*, PLK1 PBD inh -15.7, hDAT+cocaine 1.21, PLK1 kinase inh -8.0, PTK2B oligo ant -0.05 and sdo1 growth -0.8.
Screening Nc1ccccc1C#CCCCCO returned Cav32 inh 0.0392, hDAT+cocaine -0.0675 and sdo1 growth 0.51.
Screening CCOC(=O)NS(=O)(=O)c1ccc(CCNC(=O)c2cc(C)on2)cc1 returned sdo1 growth 1.67.
For COCn1c(COc2ccc3ccccc3c2)nc2ccccc21 the results were Cav32 inh -5.34*, PLK1 PBD inh 7.7, hDAT+cocaine 1.26, PLK1 kinase inh 3.9, PTK2B oligo ant -2 and sdo1 growth -2.33.
CCOC(=O)c1cnc(-n2nc(C)cc2C)nc1NCc1ccc2c(c1)OCO2 was read as Cav32 inh -0.899, PLK1 PBD inh -15.2, hDAT+cocaine -6.99*, PLK1 kinase inh 2.1, PTK2B oligo ant -1.52 and sdo1 growth -1.77.
`CCN(CC)CCNC(=O)Cn1nc(Cc2cccnc2)c2ccccc2c1=O` gave Cav32 inh 0.681, PLK1 PBD inh -2.3, hDAT+cocaine 0.244, PLK1 kinase inh 61.9* and sdo1 growth 0.65.
CCOC(=O)CCCSc1nc2sc3c(c2c(=O)[nH]1)CCC3 was read as Cav32 inh -0.00963, PLK1 PBD inh 21.4, hDAT+cocaine 0.0158, PLK1 kinase inh -6.5, PTK2B oligo ant -0.45 and sdo1 growth -0.87.
COc1cc(C(=O)NCCCNc2ccc([N+](=O)[O-])cc2)cc(OC)c1OC was read as sdo1 growth 1.28.
For CCC(C(=O)NC1CCCC1)N(C(=O)Cn1nnc(-c2ccc(C)cc2)n1)C1CCCC1 (stereo not given) the results were Cav32 inh -6.54*, PLK1 PBD inh 4.7, hDAT+cocaine 3.71*, PLK1 kinase inh 0.2, PTK2B oligo ant 0.45 and sdo1 growth -0.48.
Screening CCN(CC)C(=O)Cn1c(=O)n(-c2ccccc2)c(=O)n1CC(=O)N(CC)CC returned Cav32 inh 0.15, PLK1 PBD inh -7.0, hDAT+cocaine -9.58*, PLK1 kinase inh 10.4, PTK2B oligo ant 0.07 and sdo1 growth 0.3.
For CCOC(=O)c1c(NC(=O)COC(=O)c2cc(OC)c(OC)cc2[N+](=O)[O-])sc(C)c1C the results were sdo1 growth -0.34.
Screening CC1(c2nnc(Cc3ccccc3)o2)CC(c2ccncc2)=NO1 (stereo not given) returned Cav32 inh 0.545 and hDAT+cocaine -0.535.
For COCCOC(=O)C(C#N)c1nc2ccccc2nc1N1CCN(Cc2ccccc2)CC1 (stereo not given) the results were Cav32 inh -3.74, hDAT+cocaine 0.00896, PTK2B oligo ant 0.79 and sdo1 growth -1.47.
Screening Cn1cccc1Cc1nnc(SCC(=O)NC2CCCC2)n1-c1ccc(F)cc1 returned Cav32 inh 1.08, PLK1 PBD inh -11.3, hDAT+cocaine -0.521, PLK1 kinase inh 10.2 and sdo1 growth -0.08.
CCc1ccc(C(=O)N2CCN(c3ccc(F)cc3)CC2)s1 was read as Cav32 inh -1.79, PLK1 PBD inh 9.7, hDAT+cocaine 2.01*, PLK1 kinase inh -8.5, PTK2B oligo ant -0.11 and sdo1 growth -0.84.
For CCCCc1sc(-c2c(C#N)c(N)nc3c2CCCCC3)cc1[N+](=O)[O-] the results were Cav32 inh -4.81*, PLK1 PBD inh -1.6, hDAT+cocaine 0.128, PLK1 kinase inh -10.6, PTK2B oligo ant -2.24 and sdo1 growth -0.53.
